Source: the supplement of paper PMC6853941

Test system: MCF10A
Assay: perturbation Mahalanobis distance of morphological profile vs DMSO controls (Mahalanobis distance (SD units)); higher = stronger morphological change, active = 7 or more
Details: 72 h
Experimental: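 MCF10A cells were seeded onto drugs dispensed acoustically into 384-well plates, using one dose per drug chosen from its human peak plasma concentration, and incubated for 72 h at 37 °C. Cells were stained for DNA, tubulin and mitochondria and imaged; 78 CellProfiler features were extracted, plate-normalised and compared with DMSO wells.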

[1] = screen batch: Batch1_Mahalanobis_Distance
[2] = screen batch: Batch2_Mahalanobis_Distance

Compound | perturbation Mahalanobis distance [1] | perturbation Mahalanobis distance [2]
COc1ccccc1Oc1c(NS(=O)(=O)c2ccc(C(C)(C)C)cc2)nc(-c2ncccn2)nc1OCCO [Bosentan] (33.6 µM) | 3.04 (inactive) | 5.42 (inactive)
CC(C)(C)C(=O)OCC(=O)[C@H]1CC[C@H]2[C@@H]3CCC4=CC(=O)CC[C@]4(C)[C@H]3CC[C@]12C [Desoxycorticosterone Pivalate] (0.72 µM) | 4.89 (inactive) | 3.54 (inactive)
CC(N=C(NC#N)Nc1ccncc1)C(C)(C)C (stereo not drawn) [Pinacidil] (8.3 µM) | 4.94 (inactive) | 4.16 (inactive)
COc1cnc(NS(=O)(=O)c2ccc(N)cc2)nc1 [Sulfameter] (322.8 µM) | 6.64 (inactive) | 3.67 (inactive)
CC[N+](C)(CC)CCOC(=O)C(O)(c1ccccc1)C1CCCCC1 (stereo not drawn) [Oxyphenonium Bromide] (0.07 µM) | 2.2 (inactive) | 2.44 (inactive)
CCN(CC)Cc1cc(Nc2ccnc3cc(Cl)ccc23)ccc1O [Amodiaquine] (0.7 µM) | 2.08 (inactive) | 2.97 (inactive)
Nc1ccc(O)c(C(=O)O)c1 [Mesalazine] (39.2 µM) | 3.41 (inactive) | 2.94 (inactive)
CNS(=O)(=O)Cc1ccc2[nH]cc(CCN(C)C)c2c1 [Sumatriptan] (1 µM) | 1.95 (inactive) | 3.35 (inactive)
CN(C)C(=O)C(CCN1CCC(O)(c2ccc(Cl)cc2)CC1)(c1ccccc1)c1ccccc1 [Loperamide] (32 µM) | 3.13 (inactive) | 2.31 (inactive)
